The record followed here is PubChem BioAssay (NCI).

Values joined by “and” are separate entries in the source; they are usually repeats but may differ in a detail not shown here. Identical values can stand only once. About 83,000 compounds went through this panel and 20% of them were active in at least one assay; those are over-represented in the sample as a whole.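 48-hour exposure, single concentration, 96-well plates; percent growth endpoint where 0 means no net growth. Active: below 10.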 Active and inactive are the calls of the source.

The test system of the assay is MDA-MB-468 breast. Kind of assay: NCI-60 one-dose screen, 48 h (100 = growth as untreated, 0 = no growth, -100 = all killed). As to conditions: 10 µM unless noted.
With `Cc1ccc(NC(=O)Nc2c(Cl)cccc2Cl)cn1`, the growth is 72.8% (inactive).

As for `Cc1cccc2c3c(sc12)C(c1ccc(F)cc1)C(C#N)=C(N)O3` (stereo not given), the growth was 24.3% (inactive).

Regarding `CN1CCN(CCOc2ccc(-c3cnc4c(-c5ccc(F)cc5)cnn4c3)cc2)CC1`, the growth is 61.3% (inactive).

Take `O=C(Nc1cccc(-n2ccc3c(NC(=O)c4ccccc4)nccc32)c1)c1cccc(C(F)(F)F)c1`: the growth is -2% (active).

`Cc1cc2nc3ccc(=[N+](C)C)cc-3sc2cc1N`: the growth is -13.4% (active) and -40.6% (active).

`O=C(O)c1c(=O)cccc2ssc12`: the growth was -50.5% (active).

Regarding `CSc1cc(SC)ncn1`, the growth is 108% (inactive).

For `O=C(Nc1nc(-c2ccccc2Cl)cs1)c1cc(-c2ccc(Br)cc2)nc2ccccc12`, the growth is 5% (active).

Turning to `COc1ccc(-c2cc(-c3cc(OC)ccc3OC)nc(SCC(=O)c3ccccc3)c2C#N)cc1`, the growth is 106% (inactive).

For `Cn1nc(-c2ccc(Cl)cc2)nc2c(=O)n(C)c(=O)nc1-2`, the growth is -73.2% (active).

With `CC(C)(C)n1cc(-c2ccnc(NCCNS(=O)(=O)c3cccc(F)c3)c2)c(-c2ccccc2)n1`, the growth was 62.8% (inactive).

In the case of `Brc1ccc(-c2cc(-c3ccc4c(c3)OCCO4)n[nH]2)s1`, the growth is 7.7% (active).

With `O=C(CN1C(=O)NC2NC(=O)NC21)N/N=C/c1cccc([N+](=O)[O-])c1` (stereo not given), the growth was 97.6% (inactive).

Regarding `Cc1ccc(-c2csc(NC(=O)CSc3nc(-c4ccccc4)cc(=O)[nH]3)n2)cc1`, the growth is 108% (inactive).

In the case of `C/C=C/C1OCC(CC)C(CCC)O1` (stereo not given), the growth was 122% (inactive).

For `CCOc1ccc(-c2cc(C3(S(=O)(=O)c4ccc(C)cc4)CC=CC3)on2)cc1`, the growth was 72% (inactive).

Turning to `Cc1cc(C)cc(C(=O)Nc2cccc(C#Cc3cccc4[nH]nc(N)c34)c2)c1`, the growth was 43% (inactive).

For `CCOc1cc2ncc(C#N)c(Nc3ccc(OCc4ccccn4)c(Cl)c3)c2cc1NC(=O)/C=C/CN(C)C`, the growth was -35.1% (active).

As to `NC(N)=Nc1ccc(Oc2cccc(NC(N)=Nc3ccc(Br)c(C(F)(F)F)c3)c2)cc1`, the growth was 4.68% (active).

As for `CCN(CC)c1ccc(/C=N\NC(=O)/C=C/C=C/c2ccc3c(c2)OCO3)c(O)c1`, the growth was 13.4% (inactive).

In the case of `Oc1ccc(CSc2nnc(-c3ccc(Oc4ccccc4)cc3)o2)c2cccnc12`, the growth is 30.7% (inactive).

`COc1cc(Cn2c(-c3nonc3N)nc3ccccc32)ccc1C`: the growth was 40.9% (inactive).

For `CCN(CC)CCC(CNc1c(C)cnc2cc(Cl)ccc12)c1ccc(Cl)c(Cl)c1` (stereo not given), the growth is 18.5% (inactive).

Consider `CCCCCCCCCCCCC1CCC(=O)O1` (stereo not given), for which the growth is 105% (inactive).

Regarding `C=C(C=O)[C@@H]1CC=C(C=O)CC1`, the growth was 20.2% (inactive).

With `O=C(N/N=C/c1cccs1)c1[nH]c2ccc(Br)cc2c1-c1ccccc1`, the growth is -8.42% (active).

In the case of `Cc1ccc(C)c(-c2csc(Nc3ccc(C)c(C)c3)n2)c1`, the growth was 14.5% (inactive).

On to `CCNc1cc2c(cc1Br)-c1ccccc1C2=O`, for which the growth is 50.2% (inactive).

For the molecule `CC(C)=CCNc1ncnc2c1ncn2C1OC(COP(=O)(O)O)C(O)C1O` (stereo not given), the growth was 23.3% (inactive).

`COc1cc(C(=O)OCCCCCCCCCCC[P+](c2ccccc2)(c2ccccc2)c2ccccc2)ccc1O`: the growth was -27.7% (active).

With `CCc1cccc2c3c(sc12)C(c1ccc(F)cc1)C(C#N)=C(/N=C/c1ccc(Cl)cc1)O3` (stereo not given), the growth was 31% (inactive).

In the case of `COC(=O)c1c(-c2ccccc2)csc1NC(=O)c1c(-c2ccccc2)noc1C`, the growth is 63.6% (inactive).

In the case of `Cc1ccc(C)c2c1CCC2C(C)C` (stereo not given), the growth is 106% (inactive).

Consider `Cn1c2ccccc2c2nnc(NCCCCO)nc21`, for which the growth is 95.8% (inactive).

`CCCCCc1ccnc(CC(=O)c2ccc(OC)cc2)c1`: the growth is 65.5% (inactive).

`Cc1ccc2nc3[nH]c(=O)[nH]c(=O)c3c(N)c2c1`: the growth is 88.3% (inactive).

Take `Oc1ccc(-c2nnc3c4[nH]ccc4ncn23)cc1`: the growth is 117% (inactive).

Regarding `C=C(C)[C@@H]1CC[C@]2(COP(=O)(OCC)OCC)CC[C@]3(C)[C@H](CC[C@@H]4[C@@]5(C)CCCNC(C)(C)[C@@H]5CC[C@]43C)[C@@H]12`, the growth is 24.6% (inactive).

Regarding `O=C1CCC(NC(=S)Nc2ccccc2)N1` (stereo not given), the growth is 112% (inactive).

For the molecule `COc1ccc2[nH]cc(-c3nn4cc(-c5ccncc5)nc4s3)c2c1`, the growth was 29.2% (inactive).
